# Source: PubChem BioAssay (Tox21)
# A number with no mark means an inactive call. Records with an inconclusive call do not appear. Entries that show only a call come without a potency. Calls of active or inactive are those of the source. Unless noted, the call rests on the fitted dose curve.
# Key:
# [1] = Nuclear factor erythroid 2-related factor 2/antioxidant responsive element (Nrf2/ARE) small molecule agonists: qHTS cell viability counter screen in human keratinocytes (AID 1919968; active means well fitted curve in the direction sought with a large enough effect in the repeat runs; an effect the other way counts as inactive or inconclusive; further: nearly all actives have a fitted effect of over 55% in size; further: potency means the concentration at half of the fitted maximal effect)
# Procedure, shortened: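 In human HaCaT keratinocytes stably expressing an ARE-driven luciferase, compound exposure lasted 23 h at 37 C under 5% CO2. Viable cells are quantified with a protease-based fluorogenic reagent (CellTiter-Fluor) read 1 h after addition.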
# [2] = Nuclear factor erythroid 2-related factor 2/antioxidant responsive element (Nrf2/ARE) small molecule agonists: luciferase reporter gene qHTS assay in human keratinocytes (AID 1919969); further: nearly all actives have a fitted effect of over 35% in size; further: potency means the concentration at half of the fitted maximal effect
# [3] = target: Gonadotropin-releasing hormone receptor (Homo sapiens) (UniProt P30968); experiment: Human gonadotropin-releasing hormone receptor (GnRHR) small molecule agonists, calcium flux assay in GnRHR-HEK293 cells (AID 1920063); further: nearly all actives have a fitted effect of over 35% in size
# Procedure, shortened: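 Intracellular calcium rise is the read-out: engineered human GnRHR HEK293 cells, dye-loaded, are exposed to DMSO-dissolved compounds and fluorescence at Ex/Em 480/540 is tracked for 3 min.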
# [4] = target: KiSS-1 receptor (Homo sapiens) (UniProt Q969F8); experiment: Human kisspeptin (KISS1R) small molecule agonists, calcium flux assay in KISS1R-HEK293 cells (AID 1920064; active means well fitted curve in the direction sought with a large enough effect in the repeat runs; an effect the other way counts as inactive or inconclusive)
# Procedure, shortened: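 Concentration-response testing used 15 concentrations in triplicate on human KISS1R-expressing HEK293 cells. Calcium-dependent fluorescence (Ex/Em 480/540) was followed kinetically for 3 min after compound transfer.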
# [5] = G protein-coupled receptor (GPCR) small molecule agonists, calcium flux assay: HEK293 wild type cell line counter screen (AID 1920065)
# Procedure, shortened: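 Fluorescence intensity signals activation. After overnight (18 h) culture and a 1 h calcium dye load at 37 C, compounds are added by pin tool and the plate read at 480/540 nm for 3 min in 1 s steps.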
# [6] = p53 small molecule agonists, cell-based qHTS assay with human liver microsomes: qHTS cell viability counter screen (AID 1963579); further: nearly all actives have a fitted effect of over 45% in size; further: potency means the concentration at half of the fitted maximal effect
# Procedure, shortened: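 Tox21 library compounds, delivered from DMSO stocks, were tested on p53RE-bla cells together with 0.5 mg/mL human liver microsomes and 0.5 mg/mL NADPH (final) over 16 h at 37 C; CellTiter-Glo luminescence served as the cytotoxicity measure.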
# [7] = p53 small molecule agonists, cell-based qHTS assay with rat liver microsomes: qHTS cell viability counter screen (AID 1963580); further: nearly all actives have a fitted effect of over 45% in size
# Procedure, shortened: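 Luminescent ATP readout (CellTiter-Glo, 30 min at room temperature) reports viability of p53RE-bla HCT-116 cells after 16 h at 37 C with test compounds under metabolic activation by rat liver microsomes and NADPH at 0.5 mg/mL final each.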
# [8] = target: 5-hydroxytryptamine receptor 2A (Homo sapiens) (UniProt P28223); experiment: 5-hydroxytryptamine receptor 2A (HTR2A) small molecule antagonists, cell-based qHTS assay (AID 1963586); further: nearly all actives have a fitted effect of over 45% in size
# Procedure, shortened: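 CHO cells stably expressing human HTR2A were plated for 18 h at 37 C, then loaded with calcium dye for 1 h. Compounds were preincubated 5 min at room temperature before DOI (4 nM solution) was added. Kinetic fluorescence was read for 3 min.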
# [9] = target: 5-hydroxytryptamine receptor 2A (Homo sapiens) (UniProt P28223); experiment: 5-hydroxytryptamine receptor 2A (HTR2A) small molecule agonists, cell-based qHTS assay (AID 1963587); further: nearly all actives have a fitted effect of over 30% in size
# Procedure, shortened: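 HTR2A-CHO cells, plated 18 h at 37 C/5% CO2, dye-loaded 1 h at 37 C; compounds in DMSO added by pin tool (agonist mode). Intracellular calcium flux read as kinetic fluorescence on FDSS over 2 min at 1 s intervals.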
# [10] = target: Muscarinic acetylcholine receptor M1 (Homo sapiens) (UniProt P11229); experiment: Cholinergic receptor muscarinic 1 (CHRM1) small molecule antagonists, cell-based qHTS assay (AID 1963588); further: nearly all actives have a fitted effect of over 40% in size
# Procedure, shortened: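 Compounds were tested at 15 concentrations in three independent runs. Dye-loaded CHRM1-CHO cells were exposed 5 min at room temperature before stimulation by acetylcholine added at 50nM. Intracellular calcium was read kinetically on FDSS for 3 min.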
# [11] = target: Muscarinic acetylcholine receptor M1 (Homo sapiens) (UniProt P11229); experiment: Cholinergic receptor muscarinic 1 (CHRM1) small molecule agonists, cell-based qHTS assay (AID 1963589); further: nearly all actives have a fitted effect of over 35% in size
# Procedure, shortened: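 Fluorescent calcium dye reports M1 activation in stably transfected CHO cells. Compounds, 15 concentrations, added after 1 h dye loading at 37 C; kinetic reading at 1 sec intervals.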
# [12] = cAMP Responsive Elements (CRE) small molecule agonists, cell-based qHTS assay (AID 1963590)
# Procedure, shortened: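 Compound exposure lasted 3 h at 37 C/5% CO2 in CRE-bla HEK 293T cells grown in assay medium with 10% dialyzed FBS and 25 mM HEPES. Reporter signal came from LiveBLAzer B/G FRET substrate, 2 h, room temperature.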
# [13] = cAMP Responsive Elements (CRE) small molecule antagonists, cell-based qHTS assay (AID 1963591; active means well fitted inhibition curve with a large enough effect in the signal ratio in the repeat runs, not every such curve was filed as active; the % refers to the signal ratio)
# Procedure, shortened: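 Stimulation used NKH477 at a final 0.25 uM for 3 h in compound-treated CRE-bla HEK293T cells, seeded 18 h beforehand. Reporter activity was measured with LiveBLAzer B/G FRET substrate after 2 h at room temperature.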
# [14] = target: Beta-2 adrenergic receptor (Homo sapiens) (UniProt P07550); experiment: Adrenergic beta2 receptor (ADRB2) small molecule antagonists, cell-based qHTS assay (AID 1963592); further: series mostly up to about 92 µM; nearly all actives have a fitted effect of over 50% in size
# Procedure, shortened: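 Assay format: CHO-ADRB2 cells, 18-20hr seeding at 37C/5% CO2, then compound plus 1nM isoproterenol agonist mix for 0.5hr RT. Homogeneous time-resolved fluorescence cAMP detection after 1hr, expressed as 665/615 nm ratio.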
# [15] = target: Beta-2 adrenergic receptor (Homo sapiens) (UniProt P07550); experiment: Adrenergic beta2 receptor (ADRB2) small molecule agonists, cell-based qHTS assay (AID 1963593);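 further: CHO cells stably overexpressing human ADRB2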
# Procedure, shortened: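 CHO cells stably over-expressing ADRB2 were plated overnight at 37C, then dosed with compounds plus a stimulation mix containing 100uM IBMX and 25uM Ro-20-1724 for 0.5hr at room temperature. cAMP was measured by HTRF competition, 1hr.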
# [16] = target: D(2) dopamine receptor (Homo sapiens) (UniProt P14416); experiment: Dopamine D2 receptor (DRD2) small molecule agonists, cell-based qHTS assay (AID 1963594); further: nearly all actives have a fitted effect of over 35% in size
# Procedure, shortened: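 HEK293 cells stably expressing DRD2 were cultured 24 h at 37 C, then given Ro20-1724 (0.1 mM final) and compounds for 10 min at room temperature. NKH477 (200nM) was then added for 30 min. cAMP was read by HTRF.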
# [17] = target: D(2) dopamine receptor (Homo sapiens) (UniProt P14416); experiment: Dopamine D2 receptor (DRD2) small molecule antagonists, cell-based qHTS assay (AID 1963595; active means well fitted inhibition curve with a large enough effect in the signal ratio in the repeat runs, with a control signal flat; the % refers to the signal ratio; further: potency means the concentration at half of the fitted maximal effect)
# Procedure, shortened: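 Antagonist mode in DRD2-HEK293 cells: after compound addition with 0.1 mM Ro20-1724, cells received quinpirole (12 nM) and NKH477 (200 nM) for 30 min at room temperature; HTRF cAMP read after 1 h detection.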
# [18] = p53 small molecule agonists, cell-based qHTS assay: qHTS cell viability counter screen (AID 1963581); further: nearly all actives have a fitted effect of over 45% in size; further: potency means the concentration at half of the fitted maximal effect
# Procedure, shortened: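 Luminescence from CellTiter-Glo, reflecting ATP content, serves as the cytotoxicity measure; it is taken after the 2 h reporter substrate step in HCT-116 p53RE-bla cells dosed for 16 h at 37 C.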
# Sequence of D(2) dopamine receptor (Homo sapiens) (P14416 whole entry, looked up): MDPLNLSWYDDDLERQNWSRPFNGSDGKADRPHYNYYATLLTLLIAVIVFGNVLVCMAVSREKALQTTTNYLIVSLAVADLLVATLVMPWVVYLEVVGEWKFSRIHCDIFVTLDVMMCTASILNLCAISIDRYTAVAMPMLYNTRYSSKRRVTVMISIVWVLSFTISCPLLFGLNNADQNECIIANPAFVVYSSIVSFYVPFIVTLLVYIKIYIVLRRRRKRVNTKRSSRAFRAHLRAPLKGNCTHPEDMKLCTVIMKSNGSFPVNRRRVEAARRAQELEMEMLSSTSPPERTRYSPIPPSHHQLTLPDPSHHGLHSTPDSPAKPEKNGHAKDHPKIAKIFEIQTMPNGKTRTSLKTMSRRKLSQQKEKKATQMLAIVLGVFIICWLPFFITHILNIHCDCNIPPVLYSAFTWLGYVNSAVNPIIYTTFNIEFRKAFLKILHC
# Sequence of Gonadotropin-releasing hormone receptor (Homo sapiens) (P30968 whole entry, looked up): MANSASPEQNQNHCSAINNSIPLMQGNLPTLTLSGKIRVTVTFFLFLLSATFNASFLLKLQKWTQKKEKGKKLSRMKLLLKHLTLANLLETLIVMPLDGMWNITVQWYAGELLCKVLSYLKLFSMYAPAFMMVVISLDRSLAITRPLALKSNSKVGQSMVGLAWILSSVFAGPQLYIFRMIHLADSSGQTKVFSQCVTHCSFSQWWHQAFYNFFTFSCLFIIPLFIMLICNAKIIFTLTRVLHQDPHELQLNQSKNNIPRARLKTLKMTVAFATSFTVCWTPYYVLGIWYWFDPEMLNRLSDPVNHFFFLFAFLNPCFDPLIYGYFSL
# Sequence of Beta-2 adrenergic receptor (Homo sapiens) (P07550 whole entry, looked up): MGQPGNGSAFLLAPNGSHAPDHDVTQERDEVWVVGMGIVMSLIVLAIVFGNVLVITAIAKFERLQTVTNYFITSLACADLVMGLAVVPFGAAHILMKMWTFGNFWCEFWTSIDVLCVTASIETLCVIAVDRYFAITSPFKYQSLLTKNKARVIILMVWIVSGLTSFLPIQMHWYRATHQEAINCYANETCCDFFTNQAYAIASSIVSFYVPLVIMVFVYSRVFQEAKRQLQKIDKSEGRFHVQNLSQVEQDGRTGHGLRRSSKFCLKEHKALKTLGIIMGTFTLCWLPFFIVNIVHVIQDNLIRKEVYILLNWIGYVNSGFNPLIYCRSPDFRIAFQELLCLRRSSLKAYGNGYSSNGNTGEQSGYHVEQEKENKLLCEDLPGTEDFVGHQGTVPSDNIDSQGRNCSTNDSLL
# Sequence of KiSS-1 receptor (Homo sapiens) (Q969F8 whole entry, looked up): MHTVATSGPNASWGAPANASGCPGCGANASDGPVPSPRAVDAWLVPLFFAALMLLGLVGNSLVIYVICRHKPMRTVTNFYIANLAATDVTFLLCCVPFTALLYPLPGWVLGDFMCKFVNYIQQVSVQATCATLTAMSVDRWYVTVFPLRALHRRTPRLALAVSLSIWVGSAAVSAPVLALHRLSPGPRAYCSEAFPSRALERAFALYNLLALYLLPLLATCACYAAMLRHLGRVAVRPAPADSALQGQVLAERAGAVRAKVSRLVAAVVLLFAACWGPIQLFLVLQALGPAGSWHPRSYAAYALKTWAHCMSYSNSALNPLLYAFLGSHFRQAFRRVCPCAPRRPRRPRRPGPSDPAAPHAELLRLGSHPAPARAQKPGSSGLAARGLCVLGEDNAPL
# Sequence of Muscarinic acetylcholine receptor M1 (Homo sapiens) (P11229 whole entry, looked up): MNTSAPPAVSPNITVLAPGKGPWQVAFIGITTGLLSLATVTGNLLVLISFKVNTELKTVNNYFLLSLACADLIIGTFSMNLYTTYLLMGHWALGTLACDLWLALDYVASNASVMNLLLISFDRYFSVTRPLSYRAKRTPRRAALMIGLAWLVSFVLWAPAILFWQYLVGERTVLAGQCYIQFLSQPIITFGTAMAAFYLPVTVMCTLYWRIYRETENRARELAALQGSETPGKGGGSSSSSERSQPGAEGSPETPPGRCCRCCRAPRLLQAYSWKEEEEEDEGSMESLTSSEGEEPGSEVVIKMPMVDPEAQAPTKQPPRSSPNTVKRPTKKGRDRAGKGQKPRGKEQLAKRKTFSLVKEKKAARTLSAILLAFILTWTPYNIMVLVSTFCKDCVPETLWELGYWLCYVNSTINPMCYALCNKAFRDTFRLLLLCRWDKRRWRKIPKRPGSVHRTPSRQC
# Sequence of 5-hydroxytryptamine receptor 2A (Homo sapiens) (P28223 whole entry, looked up): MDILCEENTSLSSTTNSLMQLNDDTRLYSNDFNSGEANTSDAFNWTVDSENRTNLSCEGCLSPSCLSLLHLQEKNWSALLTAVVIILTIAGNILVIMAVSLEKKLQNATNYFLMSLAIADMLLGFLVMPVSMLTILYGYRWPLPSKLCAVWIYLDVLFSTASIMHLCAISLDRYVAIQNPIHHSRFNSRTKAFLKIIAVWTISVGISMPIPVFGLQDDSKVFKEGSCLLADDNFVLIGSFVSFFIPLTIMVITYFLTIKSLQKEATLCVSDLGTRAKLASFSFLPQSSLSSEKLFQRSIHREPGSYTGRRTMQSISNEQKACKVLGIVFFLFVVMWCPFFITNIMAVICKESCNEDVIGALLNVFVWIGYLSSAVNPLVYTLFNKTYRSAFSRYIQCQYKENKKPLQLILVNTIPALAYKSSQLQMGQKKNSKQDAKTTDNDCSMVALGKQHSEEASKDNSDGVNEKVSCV
Structure (SMILES),Potency [1],Potency [2],Potency [3],Potency [4],Potency [5],Potency [6],Potency [7],Potency [8],Potency [9],Potency [10],Potency [11],Potency [12],Potency [13],Potency [14],Potency [15],Potency [16],Potency [17],Potency [18]
N[C@@H](CCC(=O)O)C(=O)O,inactive,inactive,inactive,inactive,inactive,inactive,inactive,inactive,inactive,inactive,inactive,inactive,inactive,inactive,inactive,inactive,inactive,
O=C(Nc1cccc(Cl)c1)OCC#CCCl,17.2 µM (active),12.2 µM (active),inactive,inactive,inactive,inactive,inactive,inactive,inactive,inactive,inactive,,,inactive,inactive,inactive,inactive,
COc1cc(C(C)(C)C)c(O)c(C(C)(C)C)c1,inactive,48.6 µM (active),inactive,inactive,inactive,inactive,,inactive,,,inactive,,,inactive,inactive,inactive,inactive,inactive
CC(C)(C)Cl,inactive,inactive,inactive,inactive,inactive,inactive,,inactive,inactive,inactive,,inactive,inactive,,,inactive,inactive,inactive
Nc1ccn([C@@H]2O[C@H](CO)[C@@H](O)C2O)c(=O)n1 (stereo not given in full),inactive,inactive,inactive,inactive,inactive,inactive,,,,,,inactive,inactive,inactive,inactive,inactive,inactive,inactive
Nc1nc(-c2ccccc2)cs1,inactive,inactive,inactive,inactive,inactive,inactive,,,inactive,inactive,inactive,inactive,,inactive,,inactive,inactive,inactive
N#CSCSc1nc2ccccc2s1,13.7 µM (active),9.69 µM (active),inactive,inactive,inactive,inactive,,,inactive,inactive,inactive,,,inactive,,inactive,54.5 µM (active),inactive
CCC1(C)CC(=O)NC1=O (stereo not given),inactive,inactive,inactive,inactive,inactive,inactive,,,,,,inactive,inactive,inactive,inactive,inactive,inactive,inactive
N=C1N=C(N)c2cc3ccccc3cc21,24.3 µM (active),21.7 µM (active),inactive,inactive,inactive,45.8 µM (active),,,inactive,,inactive,,,,,,,23.6 µM (active)
CNC(=O)C(c1ccccc1)c1ccccc1,inactive,inactive,inactive,inactive,inactive,inactive,,inactive,inactive,inactive,inactive,inactive,inactive,inactive,,inactive,inactive,inactive
CC(C)N(c1ccccc1)C(C)C,inactive,inactive,inactive,inactive,inactive,inactive,,inactive,inactive,,inactive,inactive,inactive,inactive,,inactive,inactive,
COc1ccc2c(c1)c1c3n2CCN(C)C3=NCC1,inactive,inactive,inactive,inactive,inactive,inactive,,inactive,inactive,inactive,inactive,inactive,inactive,inactive,,inactive,inactive,
CCN(CCC#N)c1ccccc1,inactive,inactive,inactive,inactive,inactive,inactive,,inactive,inactive,inactive,,inactive,inactive,inactive,inactive,inactive,inactive,inactive
O=C(O)CC(=O)C(=O)O,inactive,inactive,inactive,inactive,inactive,inactive,,inactive,,,inactive,inactive,inactive,inactive,,,inactive,inactive
